Test results as given in the supplement of paper PMC3334620.
Whole data set: some 33,000 sequences, median “E-score (-0.5 to 0.5)” near -0.017, cut for the highest 2% near 0.3. The list comes from a sample in which the highest values are over-represented; it also holds similar and randomly drawn sequences.

The sequences below were run against T1, Sut1 (UniProt P53032) (assay: PBM E-score (8-mer binding enrichment) (E-score (-0.5 to 0.5)); higher = stronger / more preferred TF binding). Conditions: protein concentration: 200 nM; construct: GST-full length.
T1 sequence: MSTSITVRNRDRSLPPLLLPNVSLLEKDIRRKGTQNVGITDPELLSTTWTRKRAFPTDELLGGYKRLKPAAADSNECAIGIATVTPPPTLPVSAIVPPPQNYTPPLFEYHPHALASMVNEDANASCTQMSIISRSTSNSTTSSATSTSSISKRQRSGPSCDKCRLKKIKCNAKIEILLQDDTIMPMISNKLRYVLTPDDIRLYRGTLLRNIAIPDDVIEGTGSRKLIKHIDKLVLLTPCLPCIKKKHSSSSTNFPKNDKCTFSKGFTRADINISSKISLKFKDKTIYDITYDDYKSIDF
How it was run: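 Universal all-10-mer Agilent arrays, fresh or stripped once, were converted to double-stranded form by primer extension. GST-tagged yeast transcription factors from PURExpress in vitro transcription/translation, full-length or DNA-binding domain only, were applied at about 100-200 nM and detected with fluorescent anti-GST. After masliner normalisation, the Universal PBM Analysis Suite scored each ungapped eight-base word together with its reverse complement by E-score.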

Sequence	PBM E-score
GGGACCAA	-0.115
AGTGAATA	0.177
ATGCCATC	0.0993
ATTAAATA	0.315
ATCGGAAA	0.302
GACGCTAC	-0.101
CTATATAA	0.158
GATACAAA	0.112
CAATATAA	0.308
GCGCTTGA	0.0596
ATTTTCGC	0.0665
ATTTGCTC	0.141
ACGAGGTG	-0.21
CTCCGGAA	0.442
AAAATAGC	0.0485
CGACGAAA	0.0757
AGCGCACC	-0.0534
CAGGTGAC	-0.157
AGTGGATG	-0.0759
TAAAACAA	0.207
AGCCACCT	-0.248
TGCTTCAA	0.0485
CTGGAAAC	-0.0136
TCCGAACA	0.399
AGCGCCCT	-0.128

Sequence	PBM E-score
GATGTATA	0.0593
AATCCGGA	0.368
TCTCCGAA	0.446
ACAGTGTC	-0.114
TCTCTGAA	-0.135
CAGGCTCA	-0.214
CAGGCCTG	0.0399
CTCGCCAG	-0.204
AGGGGTAT	-0.217
ATTTTCGA	0.0872
CTAACTAC	0.00799
CGTCGGAC	0.247
CATCTCCA	-0.036
GTTTGGCA	-0.0612
AAGTTCTA	0.0927
ACTCCGTG	0.473
ATACAAAT	0.312
CAGGTGGC	-0.219
GCACCGTA	0.0972
CGTCCGTA	0.0823
ATTCCGGC	0.177
GGAAAGAC	-0.0333
CGTACGAG	-0.098
ATACTCCA	-0.0121
ATGCCGGC	-0.0395

Sequence	PBM E-score
AAGAACTT	0.183
GCATGCGA	0.0246
CATTCTCC	0.118
TATTCCCA	0.139
AAATTTCA	0.00137
ATACGGAG	0.362
GGCAGCAA	-0.129
AACCTTTG	0.0541
CAATGGGG	-0.163
ATCGACCC	0.0935
CCGGAAGG	0.169
AGGCCATC	-0.149
CTCCGCAC	0.306
ACACCTCG	-0.103
AATCTCCG	0.454
CTAGCTAG	0.132
CGCGCACC	-0.0354
AGAGTCCT	-0.114
GACGGTCA	-0.253
ACCCCGGT	0.191
AAAGATTA	0.306
CCAGGGTC	-0.265
GAAGATTA	0.109
TACAACAA	0.286
ATGTGATC	0.144

Sequence	PBM E-score
GTCTCCAA	-0.0301
AGTTAATC	0.16
TGATAAAA	0.283
GGAATGAA	0.166
ACACTAGA	0.0902
ATCACGGC	0.0173
CGAAACAC	0.0972
AATAATAA	0.304
CACCGATA	0.04
TAGCTATA	-0.0172
ATCCCAGC	-0.107
ACCATGAG	-0.166
ATACATTA	0.234
ATTATTCA	0.289
TCGAACAA	0.102
CATTGAAA	0.249
ATCCGAGC	0.0537
ATGCCCCC	-0.387
AGTCCGCC	0.375
ACTCGCTA	0.0713
TCCGACAA	0.337
CAATCGGA	0.286
GCAGCAGA	-0.175
CTCCGGCA	0.423
TTATACAA	0.326

Sequence	PBM E-score
AATTATCC	0.1
AAAAAGTA	0.125
GATGGTGA	-0.174
CGATAAAA	0.303
GAAGATTC	0.171
ATACGCTG	0.025
ATCCGACC	0.00218
CGGAGAAG	0.36
GTCAGGAC	-0.206
ATCCCTCC	-0.194
CTTACTTA	0.11
GTAACGGA	0.329
AGTGGCGA	0.0883
GGGACCTA	0.0551
CGCTCAGC	-0.105
CCTGGTCA	-0.307
TTATATAA	0.358
AATTGAAT	0.314
CGGACTAC	0.464
AATAATGT	0.235
CGTAGGCA	-0.169
ACGGAACA	0.229
AGGAGTGC	-0.143
GCTATATA	0.118
CAGACTGC	-0.135

Sequence	PBM E-score
TATATACA	0.316
AACTAACA	0.0858
CTCCGCCA	0.171
GACACGGA	0.296
AGTCTCCG	0.316
GTATAAAC	0.227
CAACCGGC	-0.0694
AGTGGCAT	-0.231
AAAATAAC	0.12
ACACAGAT	0.00624
AAATGATA	0.337
GAACTGTC	0.00324
CGGACTGC	0.377
GTCCGATA	0.362
GGGAGACC	-0.235
GCAACGGC	-0.0987
AATAAGGG	-0.0871
ATTTAACA	0.213
CATCTTCG	-0.0746
CATGTGAC	-0.0811
CTTTAAAC	0.105
GGAGTTAC	0.367
AATCGCAT	0.0231
ACTGGATC	-0.0162
ATTGAAAC	0.184

Sequence	PBM E-score
AGAGCGCA	-0.306
CCCCAATC	-0.327
GACTCGCC	-0.158
ATCCATTA	0.076
CCGTTGGA	0.0326
ACCAAAGG	-0.0819
GAAACTAA	0.00617
GTTTCAAA	0.212
AAACTAAC	0.27
GTCGCGCA	0.0446
GCTTCTTA	0.0688
GATGCTAA	0.0485
CGTCCGAA	0.125
CGGACAAC	0.309
GTTCGACA	-0.0722
AGTAATAT	0.312
AACCGGAT	0.222
CGAAGATA	0.132
ACGGAAGA	0.147
CCCTCGCG	-0.204
ATTCCGAG	0.341
AAAGTTTA	0.203
ACTCTCCG	0.27
GACGCGTC	-0.325
CGCGACAC	0.0583

Sequence	PBM E-score
TTCGCAAA	0.303
AAACGGTA	0.0446
CAGGTTAG	-0.082
GATATACA	0.194
CTGCGAGC	-0.126
AGGGGCCG	-0.272
ATACGGAT	0.0822
TAATATGA	0.315
TAATGATA	0.317
CTTCGGCC	-0.00176
CCACGGAG	0.365
AGGAGTAG	-0.0194
CACTATAA	-0.0412
GATCCGAA	0.26
AACTAAAA	0.31
AGTCCGTA	0.445
ACGCATCA	-0.0138
CCCAGCTC	0.03
CTCCCGGA	0.232
GCCGAAAA	0.263
ATGATAAA	0.233
GATGCTCC	0.17
CAATTTTA	0.234
TATATAGA	0.278
ACCCTATC	0.0201

Sequence	PBM E-score
CAATCTAG	-0.0129
CGTTGACC	-0.224
CAAAGTTG	-0.0132
AGCGTCAT	-0.0756
CAGAAGAC	-0.17
CCGGAAAC	0.245
GTCCTAGA	-0.141
ACCCATGA	-0.124
ATCCGTAA	0.183
CCTCGGTA	-0.0533
AACGGAGG	-0.0314
CATCTAAG	-0.107
AAATTCCG	0.337
GTCTCGAA	-0.159
CCCGGTCC	-0.0342
CATAGCCC	-0.196
GAATAAAA	0.242
AGTGCATG	-0.0963
CCTTCGGC	-0.233
AAATAAAA	0.234
CCGCACGC	-0.237
CTCATAGC	-0.0832
GTCCGTAA	0.342
GATATATC	0.183
GGATCAGA	-0.0639

Sequence	PBM E-score
AATAAGTC	0.0835
CTGCTGTA	-0.0764
AAACCCCC	-0.346
TACTGAGA	-0.055
CAGCCCGA	-0.211
AACCCCGG	0.438
TACTTACA	0.115
ACGCCGCT	-0.0911
CAGTTGGC	-0.162
AGGATCGG	-0.00265
CTCCGAAA	0.46
AACTTTAG	0.189
GTCCGCAA	0.298
CAAACTCC	0.356
AAAGTCAG	0.00828
CTCTGAGA	-0.0987
ATAAGTCC	0.317
AACTCGGG	-0.135
ATTCCGTC	0.143
TCCGGACA	0.415
CCCCATAA	-0.104
GGGATACA	-0.064
TATGATAA	0.233
AAGTCTGA	-0.193
CCCCGGGA	-0.0206

Sequence	PBM E-score
CACTCGGA	0.266
AAAATTAC	0.237
CCTCCGAC	0.0212
AATATATG	0.242
CATATATG	0.0281
GGGACTCA	-0.288
CTCCTGAA	-0.0399
CGAGTGAG	0.0764
ATGAGCTA	0.0367
AATTATAT	0.212
TAGCCCCA	-0.121
CACCGTAC	0.0478
ATGGCCGG	-0.0767
AATAATTA	0.329
AAACGGAT	0.209
GTATATAA	0.277
ATACGGAC	0.374
AGCTCGGA	0.336
CACTTATA	0.0975
ACCGCAAT	0.1
GCCACTCA	-0.126
ATCTAGGG	-0.097
GTCTCGTA	-0.0582
AACACTCC	0.256
ACCCCGAT	0.342

Sequence	PBM E-score
CTTACTCC	0.365
AAGGCTGG	-0.146
ATTAATGA	0.267
AGCAATTG	0.175
CAAATTCA	0.0268
CCTTCGAC	-0.232
ACCTGATC	-0.177
CTTACTCA	-0.0535
CGGTGTCC	0.0917
CCTCCGCC	-0.221
AGACTTCA	-0.0862
GTTTAAAC	0.31
TTAAATAA	0.259
TCTCGGAA	0.215
CGCCGGCG	0.375
TGTGTAAA	0.194
CAACGCAA	0.111
CACAAACG	0.127
GGAGACAA	0.0139
GGCCGACA	-0.0715
TAGAAGCA	-0.0194
ATTAGATG	0.303
ACCAACAG	-0.297
GCGATCCA	-0.121
CCTATAAA	-0.0583

Sequence	PBM E-score
GGTTCGCA	-0.0674
CCTGCTAC	-0.0632
TTACGTAA	-0.0108
ATTGCAAT	0.0774
GACGCAGC	-0.199
CAATAAAA	0.136
ATCGGAGA	0.416
ATACTCCC	0.108
ATCTGGTG	-0.015
TGGCGACA	-0.207
AGTTTTAA	0.341
AGGACTGC	-0.334
TTACGGAA	0.198
GTACGGAC	0.297
GTTTAGTA	0.208
GAAACTGA	-0.0944
CTCCGCTC	0.295
ACAACAGT	0.0455
ACTCCACT	-0.144
AGACGGAG	0.322
GCCCCGAA	0.184
GGGACTAA	-0.0778
CCGATAAG	0.111
CACTCCGA	0.471
ACCCTTAC	-0.129

Sequence	PBM E-score
AGTACTCG	0.0601
GTTATAAA	0.303
CGGAAATA	0.337
AGTTAAAG	0.0654
AGGCCGGA	0.279
CAGTCGAC	-0.0872
ATGATTTC	0.299
CTCGGATA	0.126
ACCGGACT	0.485
GTGGGAAA	-0.0448
GGATAGCC	0.0369
CCGGAGTC	0.484
CTCTTAAC	0.042
CATTATAC	0.151
GCTTCCCA	-0.179
AGCGGAGA	0.325
CAATATAG	0.1
AACCCGGA	0.333
GCTAGGGA	-0.308
